# Measurements taken from PubChem BioAssay AID1768 (National Center for Advancing Translational Sciences (NCATS), 2009).
# The campaign covered roughly 270,000 compounds. About 620 (0.23%) were called active. Not shown: some 12% with an inconclusive outcome. This excerpt belongs to a sample that is enriched for actives. A number with no mark means an inactive call. Calls follow the shape of the dose curve; as a rule, active = well fitted inhibition curve with a large enough effect in the polarisation, with a control signal flat (not every such curve was filed as active); inconclusive = small, poorly fitted or top-dose-only effect, or effect the other way, or a change in a side signal; inactive = no such curve, though single readings can be large or run the other way; the % refers to the polarisation.
# Molecular target: Menin (Homo sapiens) (UniProt O00255)
# Sequence (O00255 whole entry, looked up): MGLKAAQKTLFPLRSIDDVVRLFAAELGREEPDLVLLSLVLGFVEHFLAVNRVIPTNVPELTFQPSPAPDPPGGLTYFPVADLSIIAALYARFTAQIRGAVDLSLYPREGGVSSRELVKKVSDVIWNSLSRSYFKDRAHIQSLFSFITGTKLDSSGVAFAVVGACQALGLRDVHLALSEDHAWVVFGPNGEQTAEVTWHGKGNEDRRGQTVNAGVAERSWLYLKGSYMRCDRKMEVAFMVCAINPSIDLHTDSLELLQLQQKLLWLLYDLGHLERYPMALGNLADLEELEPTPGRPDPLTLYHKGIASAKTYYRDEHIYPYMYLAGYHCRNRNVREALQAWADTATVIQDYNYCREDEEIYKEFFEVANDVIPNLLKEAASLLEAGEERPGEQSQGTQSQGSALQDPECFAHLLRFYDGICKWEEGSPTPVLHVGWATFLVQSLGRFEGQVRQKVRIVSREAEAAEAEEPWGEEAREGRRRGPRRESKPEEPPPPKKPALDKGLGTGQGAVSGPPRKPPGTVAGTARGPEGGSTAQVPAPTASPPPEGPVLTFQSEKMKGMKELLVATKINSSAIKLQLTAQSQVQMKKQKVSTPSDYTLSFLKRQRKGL
# Assay: qHTS Assay for Inhibitors Targeting the Menin-MLL Interaction in MLL Related Leukemias: Competition With Texas Red Labeled MLL-derived Mutant Peptide; as to FP activity change, negative = inhibition: % of control where 0% means no effect
# Conditions: fluorescence polarization; series mostly up to 61.6 µM; FP activity change, negative = inhibition: at the top concentration
# Potency is read from the fitted curve at half-maximal effect.
SMILES,"FP activity change, negative = inhibition",Potency
CCCC[C@]12Cc3cc(OC)c(OC)cc3C(O1)C1=C(CC3(CCCCC3)OC1=O)O2,-17.1% [at 11.7 µM],–
O=C1OC2(CCCCC2)CC2=C1C1O[C@](c3ccsc3)(Cc3ccccc31)O2,-0.298% [at 11.7 µM],–
CCN(CC)CCCNC(=O)COc1ccc2oc3c(c2c1)CCCC3,-9.91%,–
CCC1Sc2ccc(S(=O)(=O)CCC(=O)NCc3cccs3)cc2NC1=O (stereo not given),3.79%,–
COc1cc(/C=C2\CCCc3c2nc2ccccc2c3C(=O)O)cc(Cl)c1O,16.7%,–
O=C(O)C1CC=CC2CCN(C3CCCCC3)C(=O)C21 (stereo not given),2.51%,–
CCc1ccc(NC(=O)C(=O)NNC(=O)c2cccs2)cc1,-15.4%,–
CCOc1cc(/C=C/c2nc3ccccc3c(=O)[nH]2)cc(Br)c1OC,25.1%,–
COc1cc(C(=O)NC2CCN(Cc3ccccc3)CC2)cc(Cl)c1OC(C)C,-8.46%,–
CCOc1ccc(C(C(=O)NC2CCCC2)N(C(=O)c2snc(C(N)=O)c2N)C2CCCC2)cc1 (stereo not given),-24.3%,–
C=C1CCN(C(CC(C)C)C(=O)NCc2cc(OC)c(OC)c(OC)c2)S(=O)(=O)c2ccccc21 (stereo not given),-12.1%,–
COc1ccc(Cn2c(=S)[nH]c3cc(C(=O)NCCCN4CCOCC4)ccc3c2=O)cc1,14.5%,–
C/C(=N\NC(=O)c1ccoc1C)c1ccccc1O,4.06%,–
CC1C(=O)C(C)C(c2ccc(O)cc2)NC1c1ccc(O)cc1 (stereo not given),20.1%,–
Cc1c(C)c2ccc(OCC(=O)N3CCN(c4cccc(Cl)c4)CC3)cc2oc1=O,7.56%,–
CC(=O)N1c2ccc(S(=O)(=O)N3CCC(C(=O)NC4CCCC(C)C4C)CC3)cc2CC1C (stereo not given),-6.75%,–
CCOC(=O)c1ccccc1NS(=O)(=O)c1c(C)nc2sccn2c1=O,0.208%,–
COc1cccc(OCC(O)CNC(=O)c2oc3c(C)c(C)ccc3c2C)c1 (stereo not given),-16.1%,–
O=S(=O)(Nc1cccc(Oc2ccc(Cl)cc2)n1)c1ccc(F)cc1,41.6%,–
COc1ccc(NC(=O)CN2C(=O)CSc3ccc(S(=O)(=O)N4CCC(C)CC4)cc32)cc1,32.8%,–
CCN(CC)S(=O)(=O)c1ccc(N2CCOCC2)c(NC(=O)C2CSC3(C)CCC(=O)N23)c1 (stereo not given),-6.53%,–
O=C(N/C(=C/c1ccc(Cl)cc1)C(=O)N1CCCCC1)c1ccco1,1.31%,–
O=C(CN1C(=O)COc2ccc(Cl)cc21)N1CCOCC1,1.36%,–
CC(C)C[C@@H](COc1ccccc1)N1CCN(CC(C)C)CCC1=O,-8.58%,–
CC1CCN(C2=NC(=O)/C(=C/c3ccc(O)cc3)S2)CC1,-0.925%,–

SMILES,"FP activity change, negative = inhibition",Potency
CC1CCCCC1NC(=O)CCS(=O)(=O)c1ccc2c(c1)NC(=O)CO2 (stereo not given),-10.4%,–
Cc1ccc(O)c(/C=N/NC(=O)COc2ccc3c(C)cc(=O)oc3c2)c1,7.45%,–
CNC(=O)[C@]1(C(F)(F)F)C[C@H](CCc2ccccc2)CCCO1,3.94%,–
CCOc1ccc(NC(=O)C2CCN(C(=O)N3CCOc4ccccc43)CC2)cc1,-10.2%,–
CCn1c(=N)c(C(=O)NCCCOC)cc2c(=O)n3cccc(C)c3nc21,-13.2%,–
Cc1noc(C)c1-c1ccc2ncnc(NCc3ccc4[nH]ccc4c3)c2c1,28.6%,–
CCC(C)(C)NC(=O)C(c1ccc(OC)cc1)N(C(=O)CCC(=O)Nc1cc(C)on1)c1ccc(OC)cc1OC (stereo not given),-17.8%,–
COc1ccc(NC(=O)CSc2nc3ccccc3c(=O)n2C)cc1,-16.9%,–
COCCOC(=O)c1sc(=S)n(CCOC)c1N,–,28.2 µM (active)
Cc1c(C(=O)NCC(c2ccco2)N2CCCC2)oc2ccc(Cl)cc12 (stereo not given),-16.2%,–
COCCN1C(=O)C(=O)/C(=C(/O)c2ccc(S(=O)(=O)N3CCCCC3)cc2)C1c1ccc(OC)c(OC)c1 (stereo not given),8.43%,–
CCOC(=O)c1cccc(NC(=O)C2CCN(c3ncnc4c3nc3n4CCCCC3)CC2)c1,-10.2%,–
Cc1ccc(C(=O)NNC(=O)c2cccs2)cc1,9.25%,–
COC(=O)c1ccc2c(=O)n(CCN3CCOCC3)c(SCC(=O)Nc3cccc(OC)c3)nc2c1,-4.18%,–
CCC(CC)c1nnc(NC(=O)C2CCN(C(=O)c3ccco3)CC2)s1,-19.3%,–
CCc1ccc(S(=O)(=O)N/N=C\c2ccc([N+](=O)[O-])o2)cc1,35.3%,–
N#Cc1ccc(-c2ccc(Cl)cc2)nc1Oc1ccc(F)cc1,–,20 µM (active)
Cc1ccc(C(=O)NNC(=O)c2cc3cc4ccccc4nc3s2)cc1,–,17.8 µM (active)
O=C1CCC(C(=O)N2CCN(c3ccccc3Cl)CC2)CN1CC1CCCCC1 (stereo not given),-14.6%,–
COc1ccc(C(C(=O)NC(C)(C)C)N(Cc2ccc(F)cc2)C(=O)CCC(=O)Nc2cc(C)on2)cc1 (stereo not given),-29.2%,–
Cc1cc2oc(=O)cc(CN(C)Cc3ccc(OC(F)F)cc3)c2cc1Cl,7.43%,–
Cc1nc2ccc(C(=O)N(C)CC3CCCN(CCc4ccc(Cl)cc4)C3)cc2[nH]1 (stereo not given),0.888%,–
Cc1c(CN2CC[C@@H](N3CCN(c4ccccn4)CC3)[C@H](O)C2)[nH]c2ccc(F)cc12,-9.78%,–
Cc1cccc(OC(C)C(=O)N2CCc3ccccc3C2)c1 (stereo not given),-12.6%,–
CC1CCN(CC(O)COc2ccc(C(=O)c3ccccc3)cc2)CC1 (stereo not given),-25.4%,–
